Screens from PubChem BioAssay.
RN4220 kill: kills Staphylococcus aureus RN4220. hit rate 0.33% among 330,000. S. aureus RN4220 growth, OD600, 16 h. inhibition, % (concentration not given with the values). AID 1259311; in the data active = inhibition above about 85%
DUSP3 inh: inhibitors of human VHR1 phosphatase (DUSP3); P51452; recombinant VHR phosphatase, pNPP absorbance; inhibition, % at 13.3 µM; hit rate 0.52% among 290,000; AID 1654; in the data active = inhibition above about 50%
Target sequence (P51452 whole entry, looked up): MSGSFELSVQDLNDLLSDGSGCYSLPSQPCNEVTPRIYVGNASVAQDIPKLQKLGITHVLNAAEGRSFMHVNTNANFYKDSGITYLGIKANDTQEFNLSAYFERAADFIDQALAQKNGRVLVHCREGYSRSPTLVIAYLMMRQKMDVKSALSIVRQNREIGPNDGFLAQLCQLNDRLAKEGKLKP
PrPC TRFRET: cell surface PrPC inhibition, primary TR-FRET screen; P04156; TR-FRET read-out; inhibition, % at 13.8 µM; hit rate 0.43% among 370,000; in the data active = inhibition above about 24%
ugtP null kill: compounds lethal to S. aureus RN4220 ugtP deletion mutant; OD600 growth, 16 h; hit rate 0.54% among 330,000; growth inhibition, % (test concentration not listed); in the data active = growth inhibition above about 68%
PfHsp40 yeast: restores yeast growth despite PfHsp40 toxicity; hit rate 0.68% among 340,000; S. cerevisiae expressing PfHsp40, growth rescue, ATP luminescence; AID 504582; growth rescue, % at 12.5 µM; in the data active = growth rescue above about 28%, passing the limit was not always enough;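 also: yeast W303a lacking pdr1 and pdr3 grown in galactose medium; growth measured after three days at 30 °C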
Hits are given with their value; 0 = inactive; - = no result given. The list is not random: actives were taken first. Their share in the collection is about 1.8%.

SMILES | RN4220 kill | DUSP3 inh | PrPC TRFRET | ugtP null kill | PfHsp40 yeast
CCOC(=O)c1c(N)sc(C(O)(C(F)(F)F)C(F)(F)F)c1-c1ccc(Cl)cc1 | 99.6 | 0 | 0 | 99.8 | 0
COc1ccc2cc(C(=O)N3CCc4ccccc43)[nH]c2c1 | 0 | 53 | 0 | 0 | 0
CN1CC=C(/C=C/c2ccc(-c3ccccc3)cc2)CC1 | 0 | 0 | - | 92.9 | -
CCN1C(=O)C2C(c3ccc(-c4ccc(F)cc4)c(OC)c3)N[C@@](Cc3ccccc3)(C(=O)OC)C2C1=O (some centres undefined) | 0 | - | - | 0 | -
CCOC(=O)C1CCN(C(=O)c2cc3c(=O)n4cccc(C)c4nc3s2)CC1 | 0 | 0 | 0 | 0 | 31.6
c1ccc(-c2nnc(SCC3CCCO3)nc2-c2ccccc2)cc1 (centres undefined) | 0 | 0 | 0 | 0 | 0
CCn1c(-c2cc(-c3ccc(C)cc3)nc3ccccc23)n[nH]c1=S | 0 | 0 | 0 | 0 | 38.5
COc1ccc(NS(=O)(=O)c2ccc(C)cc2)c([N+](=O)[O-])c1 | 0 | 0 | 0 | 0 | 0
CCN(C[C@H]1N[C@@](Cc2ccccc2)(C(=O)OC)[C@H]2C(=O)N(Cc3ccccc3)C(=O)[C@@H]12)C(=O)Nc1ccc(C)cc1 | 0 | - | 0 | 0 | 0
COc1ccccc1C=NNC(=O)c1nnn(-c2nonc2N)c1-c1cccs1 | 0 | - | - | 0 | -
O=C(COc1ccccc1)N=C1SC2CS(=O)(=O)CC2N1Cc1ccccc1 (centres undefined) | 0 | 60 | 0 | 0 | 0
C=CCC1(O)C(=O)Nc2ccccc21 (centres undefined) | 0 | 0 | 0 | 0 | 54.8
Cc1ccc(-c2csc(NC(=O)c3ccccc3F)c2C(=O)O)cc1 | 0 | - | 0 | 0 | 34
c1ccc(-c2nnc(SCC3CCCCO3)nc2-c2ccccc2)cc1 (centres undefined) | 0 | 0 | 0 | 94 | 0
Oc1ccc2c3c1O[C@H]1c4oc5ccccc5c4C[C@@]4(O)[C@@H](C2)N(CC2CC2)CC[C@]314 | - | 0 | 0 | - | 34.0
CCOC(=O)c1c(C)[nH]c(C(=O)NN=Cc2ccc(Br)cc2)c1C | 0 | - | - | 0 | -
O=C(NN=Cc1ccc(O)cc1O)c1ccccc1NS(=O)(=O)c1cccs1 | 0 | - | 0 | 0 | 70
CCOC(=O)Cc1cc(=O)[nH]c(N=C(N)Nc2ccc(OC)cc2)n1 | 0 | - | - | 0 | -
COc1cc(/C=C2/SC(=S)N(Cc3ccccc3)C2=O)ccc1O | 0 | 0 | 0 | 0 | 0
O=C(O)c1cccc2c3c([nH]c12)CCCC3 | 0 | 0 | 0 | 0 | 127.8
CCOC1OC(C(=O)N2CCN(Cc3ccccc3)CC2)=CC(c2ccc(Br)cc2)C1CCCO (centres undefined) | 0 | - | - | 0 | -
C/C(=N/OC(=O)c1ccccc1Br)c1ccc(C)cc1 | - | 52 | 0 | - | 0
O=C(O)COc1ccccc1C(Nc1cccnc1)c1cc(Cl)c2cccnc2c1O (centres undefined) | 0 | 0 | - | 0 | 106.1
COCCn1nnnc1CN(CCc1ccc(OC)c(OC)c1)Cc1cc2ccc(C)cc2[nH]c1=O | 0 | 52 | 0 | 0 | 0
Cc1cccc(NC(=S)NC(=O)C=Cc2ccccc2)n1 | 0 | - | - | 0 | -
SMILES | RN4220 kill | DUSP3 inh | PrPC TRFRET | ugtP null kill | PfHsp40 yeast
CN(C)S(=O)(=O)c1ccc(N2CCCC2)c(C(=O)NCC2COc3ccccc3O2)c1 (centres undefined) | 0 | - | 0 | 0 | 0
O=C(Nc1ccc(Cl)cc1)c1cccc(S(=O)(=O)Nc2ccccn2)c1 | 0 | 0 | 0 | 0 | 0
O=C(c1cc2cc(Br)ccc2[nH]1)N1CCc2ccccc21 | 0 | 0 | 0 | 0 | 0
CCN1C(=O)C2C(C1=O)C(c1ccc(OC)cc1)N1C(=O)c3ccccc3NC(=O)C21 (centres undefined) | 0 | - | - | 0 | -
CCOC(=O)C(NC(=O)Nc1ncccn1)(Oc1ccccc1)C(F)(F)F (centres undefined) | 0 | 0 | 0 | 0 | 0
O=C(c1cccc(F)c1)N1CCN(C2CCCCC2)CC1 | 0 | 0 | 0 | 0 | 53.5
CN(C)C=Nc1[nH]ncc1C#N | 0 | - | - | 0 | -
CCOC(=O)[C@]12Cc3cc(Cl)ccc3[C@H]1N(C1CCCCC1)C(=O)c1cc(OC)ccc12 | - | - | 46.8 | - | -
C=CCCC(Cc1ccc(F)cc1)C(=O)OCC(NC(=O)C(CC=C)CC(=O)NC(CO)Cc1ccccc1)C(C)(C)C (centres undefined) | 0 | - | - | 0 | -
NC1=NC[C@H](Cc2ccccc2)N1CCCCC1CCCCC1 | 0 | 0 | 0 | 0 | 0
Cc1cccc(OCCC(=O)Nc2ccc(C)c(S(=O)(=O)N3CCCCC3)c2)c1 | 0 | 51.3 | 0 | 0 | 0
CCn1c(-c2ccccc2)c(C(=O)CCl)c2ccccc21 | 97.3 | 0 | 0 | 99.4 | 0
O=C1CCCc2c1ccc1ccccc21 | 0 | - | 0 | 0 | 29
Cc1ccc(C(C)(C)C)cc1S(=O)(=O)Nc1nc2ccccc2nc1Cl | 0 | 0 | 26.8 | 0 | 0
O=C(Cc1ccccc1)Nc1cccc([N+](=O)[O-])c1 | 0 | 0 | 0 | 0 | 0
